Laboratory results as given in PubChem BioAssay (NCI).
The panel holds about 83,000 compounds, 20% with a hit somewhere; the sample as a whole holds those more often.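 Cells were grown in 96-well plates and exposed to the test compound at a single concentration for 48 hours; results are reported as percent growth, with values below 10 considered active.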 Activity calls are given as the source filed them.

Tests used:
Assay in all cases: NCI-60 one-dose screen, 48 h (100 = growth as untreated, 0 = no growth, -100 = all killed)
Conditions in all cases: 10 µM unless noted
[1] = test system: RPMI-8226 leukemia
[2] = test system: OVCAR-8 ovarian
[3] = test system: OVCAR-5 ovarian
[4] = test system: OVCAR-4 ovarian
[5] = test system: SK-OV-3 ovarian
[6] = test system: IGROV1 ovarian
[7] = test system: OVCAR-3 ovarian
[8] = test system: HS 578T breast
[9] = test system: NCI/ADR-RES ovarian
[10] = test system: T-47D breast
[11] = test system: BT-549 breast
[12] = test system: MDA-MB-435 melanoma
[13] = test system: SW-620 colon
[14] = test system: MCF7 breast
[15] = test system: HCT-116 colon
[16] = test system: HCC-2998 colon
[17] = test system: KM12 colon

Measured: growth

Fc1ccc(Nc2ncnc3ccc(-c4cn[nH]c4)cc23)cc1Cl
active: [5] -11.6% | [6] 5.6% | [10] -20.2%
inactive: [1] 38.9% | [2] 44.1% | [3] 75.7% | [4] 55.5% | [7] 50.6% | [8] 31.4% | [9] 51.6% | [11] 58% | [12] 79.8% | [13] 78.1% | [14] 23.3% | [15] 51.2% | [16] 85% | [17] 67.1%

Nc1nccc2c1ccn2-c1ccc(NC(=O)c2ccc(N3CCOCC3)c(C(F)(F)F)c2)cc1
inactive: [2] 28% | [3] 14.2% | [4] 77.4% | [5] 48.4% | [6] 35.8% | [7] 46% | [9] 49.3% | [10] 39% | [11] 26.5% | [16] 39.1%
active: [1] -29.9% | [12] -8.07% | [13] -32.8% | [14] -18.2% | [15] 4.53% | [17] -41.4%

CC(=O)O[C@@H]1[C@@H](OC(C)=O)[C@H](OC(C)=O)CO[C@H]1Nc1cccc2ccccc12
inactive: [1] 87.9% | [2] 102% | [3] 100% | [4] 103% | [5] 105% | [6] 97.9% | [7] 95.7% | [8] 96.3% | [9] 95.9% | [10] 86.6% | [11] 89.1% | [12] 102% | [13] 98.4% | [16] 94.2% | [17] 84.2%

Cc1cc2c(cc1C)N(C(=O)CCl)CCN2C(=O)CCl
active: [1] -41.9% | [2] -4.44% | [3] -74.4% | [4] -72% | [6] -61.8% | [7] -95.8% | [9] -49.7% | [10] -34.5% | [11] -28.3% | [12] -26.9% | [13] -78.2% | [14] -47.6% | [15] -34% | [16] -97.9% | [17] -85.2%
inactive: [5] 53%

OC[C@@H](O)C(O[C@@H]1O[C@H](CO)[C@H](O)[C@H](O)[C@H]1O)[C@H](O)[C@@H](O)CO (stereo partly drawn)
inactive: [1] 103% | [2] 98.6% | [3] 91.8% | [4] 106% | [5] 99.5% | [6] 95.9% | [7] 103% | [9] 95.4% | [10] 105% | [11] 107% | [12] 95.4% | [13] 102% | [14] 106% | [15] 113% | [16] 95.6% | [17] 103%

C=CCOc1ccc(/C(Cl)=N/N=C(\Cl)c2cc(OC)c(OC)c(OC)c2)cc1
inactive: [1] 70.3% | [2] 62.6% | [3] 97.5% | [4] 84.3% | [5] 64.7% | [6] 64% | [7] 77.1% | [8] 75.5% | [9] 77.6% | [10] 47.6% | [11] 89.5% | [12] 80.6% | [13] 68.3% | [14] 42.8% | [15] 70.2% | [16] 75.6% | [17] 67.9%

O=c1nc(N2CCOCC2)oc2c(-c3cccc4ccccc34)cccc12
inactive: [1] 96.1% | [2] 85.2% | [3] 89.2% | [4] 97.1% | [5] 90% | [6] 75.4% | [7] 85.8% | [8] 83.8% | [9] 83.7% | [10] 79.7% | [11] 85.3% | [12] 101% | [13] 97.9% | [14] 89.8% | [15] 96.7% | [16] 109% | [17] 87.3%

O=C(O)c1cn(C2CC2)c2cc(N3CCN(C(=O)CSc4nc(NS(=O)(=O)c5ccccc5)cc(=O)[nH]4)CC3)c(F)cc2c1=O
inactive: [1] 82.1% | [2] 98.5% | [3] 112% | [4] 104% | [5] 117% | [6] 98.3% | [7] 83.9% | [8] 89.1% | [9] 101% | [10] 116% | [11] 99% | [12] 90.1% | [13] 99.9% | [16] 91.7% | [17] 91.6%

C=C1C(=O)O[C@H]2[C@H]1CC/C(COC(=O)c1cccc3ccccc13)=C\CC[C@@]1(C)O[C@@H]21
active: [1] -40.5% | [2] -42.8% | [3] -47.9% | [4] -38.9% | [6] -68.5% | [7] -86.5% | [8] 2.83% | [9] -28.4% | [10] -60% | [11] -45.1% | [12] -54.2% | [13] -52.8% | [14] -42.9% | [15] -93.8%
inactive: [5] 84.3% | [16] 62.7% | [17] 19.9%

COc1ccc2c(c1)nnc1c3cccnc3[nH]c21
active: [1] -41.9% | [2] 3.13% | [7] -51.1% | [8] -24.5% | [10] 6.14% | [11] 4.75% | [13] -12.5% | [14] -43.5% | [15] -74%
inactive: [3] 36.1% | [4] 14.8% | [5] 19% | [9] 13.8% | [12] 13.8% | [16] 40.6% | [17] 30%

O=C(Nc1ccccc1F)Nc1ccccc1Cl
inactive: [1] 78.8% | [2] 101% | [3] 102% | [4] 73% | [5] 104% | [7] 102% | [8] 103% | [9] 88.9% | [10] 72.5% | [11] 85.7% | [12] 97.4% | [13] 96.2% | [14] 90.5% | [15] 101% | [16] 99.2% | [17] 83.5%

CC(=O)c1ccc2c(c1)C1C=CCC1[C@H](c1cc3c(cc1Br)OCO3)N2 (stereo partly drawn)
inactive: [2] 16.8% | [3] 34.7% | [4] 56.1% | [5] 34.2% | [9] 10.8% | [13] 21.2% | [14] 14.1% | [15] 14.9% | [17] 17%
active: [1] 9.1% | [7] 8.44% | [8] 7.06% | [12] -27.2% | [16] 7.12%

CCCN1C(=O)CSC1=Nc1ccc2cc3ccc(N=C4SCC(=O)N4CCC)cc3nc2c1
inactive: [2] 37.2% | [3] 89.2% | [4] 15.3% | [5] 74.5% | [7] 51% | [8] 31.6% | [9] 24.5% | [10] 12.1% | [11] 41.7% | [12] 40.5% | [13] 70.3% | [14] 16.8% | [15] 37% | [17] 36.7%
active: [1] 1.65%

COc1cc(Nc2ncccc2C(=O)Nc2nc3ccc(F)cc3s2)cc(OC)c1OC
inactive: [2] 91.2% | [3] 105% | [5] 91.7% | [6] 74.5% | [7] 55.6% | [8] 72.8% | [9] 67.2% | [10] 36.2% | [11] 89.3% | [12] 21% | [13] 96.8% | [14] 94.9% | [15] 13.8% | [16] 84.7% | [17] 78.9%
active: [4] 5%
